This is a sample that favours compounds with a hit; in the whole collection about 11% have one here.
Sfp inh = Sfp phosphopantetheinyl transferase inhibition. AID 1490. Biochemical Sfp PPTase activity, qHTS. actives 3.5% (n = 310,000). Q9F4F7. Potency, µM, actives largely listed as inhibitors;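 note: the enzyme is Sfp with the accession as filed and its product quenches rhodamine fluorescence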
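Sfp 15 nM + cpd, 15 min RT; start w/ rhodamine-CoA 5 uM, BHQ-2-YbbR 12.5 uM (final); 50 mM Hepes pH 7.6, 10 mM MgCl2, 0.01% NP-40, 0.01% BSA; read 525/598 nm at 0 and 30 min.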
Tau fluor cs = counter-screen for tau fibril formation inhibitors. AID 1463. Potency, µM (doses to about 57.7 µM). tau K18 P301L Alexa594 fluorescence, heparin fibrillization. actives 0.93% (n = 280,000); note: nearly all actives have a fitted effect of over 55% in size
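Human K18 P301L tau (15 uM unlabeled plus 0.24 uM Alexa 594-labeled, final) in 100 mM sodium acetate pH 7 was mixed with compound and 20 uM heparin and incubated 6 hr at 37 C.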
Tau fibril ThT = inhibitors of human tau fibril formation, thioflavin T binding. actives 2.1% (n = 270,000). P10636. Potency, µM (series often up to 57.4 µM), most hits filed as inhibitors. recombinant tau K18 P301L (four-repeat tau fragment), heparin-induced fibrillization, ThT fluorescence. AID 1460; note: nearly all actives have a fitted effect of over 55% in size
Target sequence (P10636 561-689 P618L limits assumed): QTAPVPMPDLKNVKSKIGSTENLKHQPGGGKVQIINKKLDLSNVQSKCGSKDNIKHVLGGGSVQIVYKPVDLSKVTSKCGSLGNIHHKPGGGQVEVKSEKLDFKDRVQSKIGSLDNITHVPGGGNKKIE
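Recombinant human tau K18 fragment […] carrying P301L, 15 uM unlabeled plus 0.24 uM Alexa 594-labeled, was fibrillized with 20 uM heparin in 100 mM sodium acetate pH 7 for 6 hr at 37 C; 30 uM ThT fluorescence read after 1 hr.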
Tau fibril FP = tau fibrillization inhibition (FP). P10636. Potency, µM (highest dose often 57.7 µM), actives largely listed as inhibitors. AID 1468. K18 P301L tau heparin fibrillization, Alexa594 FP, 6 h. actives 0.39% (n = 280,000); note: nearly all actives have a fitted effect of over 55% in size
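Human K18 P301L fragment (15 uM unlabeled plus 0.24 uM Alexa 594-labeled) in 100 mM sodium acetate pH 7 with compound, aggregation induced by 20 uM heparin for 6 hr at 37 C. ThT (30 uM) added for 1 hr, then Alexa 594 FP read.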
G9a block = inhibitors of human histone lysine methyltransferase G9a. Q96KQ7. G9a H3K9 monomethylation, AlphaScreen, 2 h. Potency, µM (highest dose often 102 µM), most hits filed as inhibitors. actives 8.8% (n = 350,000). AID 504332; note: nearly all actives have a fitted effect of over 75% in size
Target sequence (Q96KQ7 913-1193 limits assumed): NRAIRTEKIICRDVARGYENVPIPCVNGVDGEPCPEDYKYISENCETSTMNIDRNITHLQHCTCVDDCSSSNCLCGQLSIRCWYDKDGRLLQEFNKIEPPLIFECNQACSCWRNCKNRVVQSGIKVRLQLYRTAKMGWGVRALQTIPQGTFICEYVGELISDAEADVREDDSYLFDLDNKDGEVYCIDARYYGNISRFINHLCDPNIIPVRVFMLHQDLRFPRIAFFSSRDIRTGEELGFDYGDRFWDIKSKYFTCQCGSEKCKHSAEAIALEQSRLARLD
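Chemiluminescent proximity detection of H3K9 monomethylation, read after 10 min bead incubation in the dark. Reaction: 20 nM G9a, 500 nM biotin-H3K9 peptide, 20 uM SAM cofactor, 2 h, room temperature, following 15 min enzyme-compound preincubation.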
Coupling enz = inhibits coupling enzyme system, counter-screen for aldolase hits; coupling enzyme system counterscreen, AmpLite Red fluorescence; activity change, negative = inhibition, % at 58.2 µM, hits read low; actives 0.67% (n = 290,000); AID 2472; in the data active = activity change below about -30%
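Compounds tested against the coupling enzymes alone at 57.5 uM final; readout was AmpLite Red fluorescence (525/598 nm) after 20 min at RT.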
A number is an active result; i = inactive; ? = inconclusive; nt = no result given; [ ] = another dose, or the depositor's remark. Unless noted, calls come from the whole dose curve; as a rule, active = well fitted curve in the direction sought with a large enough effect; inconclusive = small, poorly fitted or top-dose-only effect, or another doubt; inactive = no such curve, though single readings can be large; an effect the other way counts as inactive or inconclusive.

SMILES	Sfp inh	Tau fluor cs	Tau fibril ThT	Tau fibril FP	G9a block	Coupling enz
O=[N+]([O-])c1cc(Cl)ccc1N1CCN(c2ccccc2O)CC1	i	15.8µM[quencher]	14.1µM	i	?	i
CC[C@]1(O)C[C@@H]2CN(CCc3c([nH]c4ccccc34)[C@@](C(=O)OC)(c3cc4c(cc3OC)N(C)C3[C@]45CCN4CC=C[C@](CC)(C45)[C@@H](OC(C)=O)[C@]3(O)C(=O)OC)C2)C1 (stereo partly specified)	i	?	?	?	14µM	nt
CCOc1ccccc1N(CC(=O)NC1CCCCC1)S(=O)(=O)c1ccccc1	i	nt	nt	nt	25µM	i
Cc1cccc(NC(=O)CCNC(=O)c2ccc(Br)cc2)c1	i	nt	nt	nt	i	i
COc1ccc(NC(=O)c2nn(C)c3c2CS(=O)(=O)c2ccccc2-3)cc1Cl	nt	i	i	?	i	nt
Cc1ccc(-n2c(N)c(C(N)=O)sc2=S)cc1	0.316µM	i	?	i	1.41µM	i
O=C(NC1=C(NC2CCS(=O)(=O)C2)C(=O)c2ccccc2C1=O)c1ccccc1 (stereo unspecified)	35µM	i	i	i	3.5µM	-62
COc1cc(NC(=S)Nc2cccnc2)cc(OC)c1OC	?	i	i	i	50.1µM	i
COC(=O)c1cccnc1NC(=S)NNC(=O)c1ccncc1	10µM	i	i	i	?	i
Cc1ccc2[nH]c3c(c2c1)CN(C(=O)CN1CCN(Cc2ccc4c(c2)OCO4)CC1)CC3	i	i	i	i	?	i
O=C(CCc1nc2ccccc2c(=O)[nH]1)Nc1cc(Cl)ccc1N1CCCC1	nt	nt	nt	nt	14µM	nt
CN(C)CCCCOc1ccccc1F	i	i	i	i	8.91µM	i
O=C(O)c1cc(N/N=C/C(Cl)=C/c2ccccc2)ccc1Cl	i	i	14µM	i	35µM	i
CSCCC(NC(=O)c1ccccc1Cl)C(=O)Nc1ccc(C)c(S(=O)(=O)N2CCOCC2)c1 (stereo unspecified)	nt	nt	nt	nt	i[0.501 µM]	nt
CCCSc1nc2ccsc2c(=O)n1CC	i	i	i	i	i	i
N#Cc1nccnc1S(=O)(=O)c1cccs1	7.1µM	i	?	i	4µM	i
Cc1ccc(C(=O)NNC(=O)CSc2nc(N)cc(N)n2)cc1	32µM	i	i	i	i	i
Cc1nnc(N/N=C/c2ccccc2O)n1N	i	i	?	?	i	-31.0
CCCCn1nnnc1SCC(=O)c1cc(Cl)ccc1OC	i	i	i	i	i	i
CCc1c(C)c2ccc3c(c2oc1=O)CN(Cc1ccccc1)CO3	nt	i	i	i	i	nt
O=C(/C=C/c1ccccc1)c1ccc(NC2=NCCCS2)cc1	i	i	?	i	?	i
Cn1c(-c2ccc(C(C)(C)C)cc2)n[nH]c1=S	i	i	i	i	2µM	i
CCN1C(=O)[C@H]2[C@@H](c3ccc(-c4ccc5c(c4)OCO5)cc3)N3CCC[C@@]3(C(=O)OC)[C@H]2C1=O	nt	nt	nt	nt	i[2.33 µM]	nt
CCOc1cccc(C(=O)NC(=S)Nc2ccc3c(c2)OCCO3)c1	i	?	?	?	40µM	i
COc1ccc(C(=O)c2ccc(OC)cc2O)c(O)c1	i	i	i	i	i	i
SMILES	Sfp inh	Tau fluor cs	Tau fibril ThT	Tau fibril FP	G9a block	Coupling enz
O=Cc1ccc(Sc2nnc(-c3ccccc3)o2)c([N+](=O)[O-])c1	i	16µM[quencher]	18µM	?	40µM	i
C/C(=N\N1C(=O)CSC1=S)c1ccc(Br)cc1	?	i	?	i	40µM	i
CCC(=O)OCCNc1cc(Sc2nccn2C)c2nonc2c1[N+](=O)[O-]	?	?	4.5µM	i	?	i
CC1(C)CC(=O)C2=C(C1)c1c(ccc3ccccc13)NC2c1ccco1 (stereo unspecified)	i	?	?	i	50µM	i
O=C(CCc1ccccc1)c1ccc2c(c1)OCCCO2	i	i	i	i	i	i
COc1ccc(OC)c(NC(=O)CSC2=Nc3ccccc3C3=NC(CCC(=O)NCc4ccco4)C(=O)N23)c1 (stereo unspecified)	nt	i	i	i	i	nt

Bioassay records deposited in PubChem by National Center for Advancing Translational Sciences (NCATS).
